Screens deposited in PubChem BioAssay by The Scripps Research Institute Molecular Screening Center.
MITF primary = inhibitors of human MITF; O75030; AlphaScreen MITF homodimerization, bead proximity signal; inhibition, % at 2.6 µM; actives 0.91% (n = 650,000); AID 1259374; in the data active means inhibition above about 50%
GPR151 ag = activators of human GPR151 | Q8TDV0 | activation, % at 11.2 µM | actives 1% (n = 650,000) | PathHunter beta-arrestin GPR151 cells, luminescence; in the data active means activation above about 4.9%
Target sequence (Q8TDV0 whole entry, looked up): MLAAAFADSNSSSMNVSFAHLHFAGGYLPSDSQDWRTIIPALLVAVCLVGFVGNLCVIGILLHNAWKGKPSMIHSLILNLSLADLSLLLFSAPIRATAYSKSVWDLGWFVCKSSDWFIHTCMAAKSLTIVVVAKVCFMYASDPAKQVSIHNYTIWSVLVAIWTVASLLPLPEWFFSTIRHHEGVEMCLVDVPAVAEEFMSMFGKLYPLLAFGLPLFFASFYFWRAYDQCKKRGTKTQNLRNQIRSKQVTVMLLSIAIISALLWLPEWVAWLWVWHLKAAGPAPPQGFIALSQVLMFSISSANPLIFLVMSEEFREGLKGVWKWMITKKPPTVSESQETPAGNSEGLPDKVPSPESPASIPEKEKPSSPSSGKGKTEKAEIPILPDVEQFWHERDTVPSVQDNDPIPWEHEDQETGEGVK
FBW7 act = activators of human E3 ligase FBW7. AlphaScreen FBW7–phospho-cyclin E peptide binding, activator screen. normalized activity (activation), % at 26.1 µM. actives 0.13% (n = 650,000). AID 1259310; in the data active means normalized activity above about 1.9%;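 further: purified mutant Fbw7 with reduced substrate affinity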
TEAD-YAP block = TEAD-YAP interaction inhibition; HEK-TIYL cells, TEAD-Gal4/YAP UAS-luciferase luminescence; inhibition, % at 9.12 µM; actives 1.4% (n = 640,000); AID 1259422; in the data active means inhibition above about 32%
MITF inh conf = confirmation of human MITF inhibitors; shares compounds with MITF primary; AlphaScreen MITF homodimerization, biotin/His-MITF beads; inhibition, % at 2.6 µM; actives 16% (n = 4,700);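 active means inhibition above a cutoff derived from the DMSO control wells, cut at about 28% in these data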;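 further: inhibitors lower the bead chemiluminescence by keeping MITF from dimerizing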
AS interf DR = counter-screen: compounds optically interfering with AlphaScreen | shares compounds with MITF primary | AlphaScreen optical interference counterscreen, cell-free | IC50, µM | actives 6% (n = 480); call rule not given here
AS interf ctr = AlphaScreen optical interference, counter-screen. shares compounds with MITF primary. LysRS AlphaScreen counterscreen, signal interference, triplicate. inhibition, % at 2.6 µM. actives 7.6% (n = 4,700);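 active means inhibition above a cutoff derived from the DMSO control wells, cut at about 30% in these data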
Of the large screens only hits and unclear results are named; the others gave an inactive call (follow-up assays come after a bar, where shown). This is a sample that favours compounds with a hit; in the whole collection about 3.5% have one here.

CCOc1ccc(C)cc1S(=O)(=O)Nc1ccc(Br)cc1	none
CCC12CN3CCN(CC(C3)/C1=N\NC(=O)c1ccccc1N)C2	none
O=C(CNCc1ccc(F)cc1)Nc1ccccc1N1CCOCC1	MITF primary 63 | MITF inh conf inactive | AS interf ctr inactive
Cc1ccc(C(=O)NCC(=O)OC(C)C(=O)Nc2cc(Cl)cc(Cl)c2)s1 (stereo not drawn)	none
Cc1cccc(NC(=O)CSCCO)c1C	none
CC(C)(C)C(=O)NCC1Cc2cccc(-c3ccc(S(C)(=O)=O)cc3)c2O1 (stereo not drawn)	none
COc1cc2nc(Nc3cccc(N(C)C)c3)nc(Nc3ccc(N4CCOCC4)cc3)c2cc1OC	none
COc1ccc(C(=O)Nc2cc(=O)n(C)c(=O)n2C)cc1	none
COc1cc(CN2CCN(Cc3cccnc3)CC2)cc2c1OCO2	MITF primary 68 | MITF inh conf inactive | AS interf ctr inactive
O=C(NCCc1ccccc1)[C@@H]1C=CCN1C(=O)c1ccccc1F	none
CCOC(=O)c1ccc(NC(=O)CSc2nc3c(sc(=S)n3-c3ccc(CC)cc3)c(=O)n2-c2ccccc2C)cc1	none
COc1cc(-c2[nH]nc3c2C(c2ccccc2Cl)C(C#N)=C(N)O3)cc(OC)c1OC (stereo not drawn)	none
Cc1ccc(-c2c(Nc3ccc(C)c(F)c3)c(=O)c2=O)cc1	none
COc1ccc(NC(=O)CCNS(=O)(=O)c2cccc3nonc23)cc1Cl	MITF primary 55 | MITF inh conf inactive | AS interf ctr inactive
COc1ccc2ccccc2c1CN1CCSCC1	MITF primary 54.0 | MITF inh conf inactive | AS interf ctr inactive
O=C1CCC(C(=O)OCC(=O)Nc2ccc(OC(F)(F)F)cc2)=NN1	none
O=C(CCC1CCCC1)N1CCN(Cc2cccc(F)c2)CC1	MITF primary 63 | MITF inh conf inactive | AS interf ctr inactive
COc1ccccc1-c1csc(NC(=O)c2ccc(S(=O)(=O)N3CCOCC3)cc2)n1	none
N#CC(C#N)=Cc1cccn1-c1ccc(C(=O)O)cc1	MITF primary 63.3 | MITF inh conf 61.1 | AS interf DR inactive | AS interf ctr inactive
NC(=S)/N=N/Nc1ccc(Cl)cc1	none
CCCCN1C(=O)/C(=C/c2c(NCCC)nc3c(C)cccn3c2=O)SC1=S	none
C=CCc1cc(OC)ccc1OCCCN1CCN(C)CC1	MITF primary 82 | MITF inh conf inactive | AS interf ctr inactive
Cc1[nH]c(=O)[nH]c(=O)c1S(=O)(=O)N1CCC(C(=O)Nc2nccs2)CC1	none
Cc1ccc(C(C)C)cc1OCCNC(C)C	MITF primary 89 | MITF inh conf inactive | AS interf ctr inactive
CCOc1ccccc1CN1CCN(C2CCCC2)CC1CCO (stereo not drawn)	none
COc1cc(C(c2cc(Cl)c3cccnc3c2O)N2CCCC2)cc(OC)c1OC (stereo not drawn)	none
Cc1nc2c(c(C)nn2C(C)(C)C)c(C)c1CCC(=O)O	none
COc1ccccc1-c1cc(C(F)(F)F)nc(S(=O)(=O)CCCC(=O)Nc2ccc(F)c(Cl)c2)n1	MITF primary 54 | MITF inh conf inactive | AS interf ctr inactive
CCOC(=O)N1CCN(Cc2cn3ccccc3n2)CC1	MITF primary 61 | MITF inh conf inactive | AS interf ctr inactive
COc1ccc(N2CCN(C(=O)c3ccccc3SC)CC2)nn1	none
Cc1ccc(C)c(OCC(=O)Nc2ccc(S(=O)(=O)Nc3nccs3)cc2)c1C	none
O=C(N/N=C/c1cc(Br)ccc1O)c1c[nH]c2ccccc12	none
COc1ccc(CN2CCN(Cc3ccccn3)CC2)c(OC)c1OC	MITF primary 59 | MITF inh conf inactive | AS interf ctr inactive
C=CCn1c(=O)/c(=C\C=C2\C=CN(CC)c3ccccc32)s/c1=C\c1sc(-c2ccccc2)c(-c2ccccc2)[n+]1CC	none
CCCNc1nc(NCC)nc2c1ncn2C1CCCCC1	MITF primary 69 | MITF inh conf inactive | AS interf ctr inactive
O=C(COC(=O)/C=C/c1ccco1)NCc1ccco1	MITF primary 63 | MITF inh conf 64 | AS interf DR inactive | AS interf ctr inactive
CC(C(=O)Nc1ccc(C#N)cc1)N1CCN(S(=O)(=O)c2ccccc2F)CC1 (stereo not drawn)	MITF primary 85 | MITF inh conf inactive | AS interf ctr inactive
Cc1cccc(CNC(=O)C2CC23CCN(C(=O)c2c(-c4ccccc4)noc2C)CC3)n1 (stereo not drawn)	MITF primary 79.8 | MITF inh conf inactive | AS interf ctr inactive
C/C=C\C1=C(C(=O)O)N2C(=O)C(NC(=O)C(N)c3ccc(O)cc3)C2SC1 (stereo not drawn)	MITF primary 51 | MITF inh conf 28 | AS interf DR inactive | AS interf ctr inactive
Cc1ccc(C)n1C(Cc1c[nH]c2ccccc12)C(=O)O (stereo not drawn)	MITF primary 87 | MITF inh conf 73 | AS interf DR inactive | AS interf ctr inactive
CCOC(=O)C1CCCN(Cc2ccc(O)c3ncccc23)C1 (stereo not drawn)	MITF primary 78 | MITF inh conf 82 | AS interf ctr 100
CC(C)(C)OCC(O)CN1CCN(C(=O)c2ccccc2)CC1 (stereo not drawn)	none
CCN1CCN(CCOc2cccc(Br)c2)CC1	MITF primary 68 | MITF inh conf inactive | AS interf ctr inactive
COc1cccc(NC(=O)COC(=O)c2ccc([N+](=O)[O-])o2)c1	none
CCOc1ccc(-n2c(-c3ccccc3)csc2=NC(C)=O)cc1	none
Cc1ccc(-n2cc(-c3ccccc3)c3c(NCc4ccc5c(c4)OCO5)ncnc32)cc1	none
COc1cc(OC)cc(C(=O)N2CCN(Cc3ccccc3C(F)(F)F)CC2)c1	MITF primary 62 | MITF inh conf inactive | AS interf ctr inactive
CC(C)c1ccc(NC(=O)C(=O)NCCO)cc1	none
O=C(c1cn(-c2ccccc2)nc1-c1ccc2c(c1)OCCO2)N1CCOCC1	MITF primary 58 | MITF inh conf inactive | AS interf ctr inactive
CC(=O)Nc1ccc(S(=O)(=O)N2CCN(Cc3ccccc3[N+](=O)[O-])CC2)cc1	none
CCc1ccccc1N(C)C(=O)c1cn(-c2ccc(F)cc2F)c(=O)c2ccccc12	none
CCOC(=O)C(C)OC(=O)c1ccc(Cl)c([N+](=O)[O-])c1 (stereo not drawn)	none
COc1cc(Nc2cc(NCc3ccccc3)ncn2)cc(OC)c1OC	none
O=C1CSC(=S)N1/N=C/c1ccccc1OS(=O)(=O)c1ccccc1	none
Cc1c(C(=O)N(C)c2ccc(F)cc2)sc2nc3n(c(=O)c12)CCCC3	none
O=C(CNCc1cccnc1)Nc1ccccc1N1CCOCC1	MITF primary 102 | MITF inh conf inactive | AS interf ctr inactive
CCN1CCN(CC(=O)c2ccc(Cl)s2)CC1	MITF primary 74 | MITF inh conf inactive | AS interf ctr inactive
Cc1ccc(/C=N/Nc2cccc(C(=O)O)c2)o1	MITF primary 59 | MITF inh conf inactive | AS interf ctr inactive
COc1cc(OC)c(OC)cc1CN1CCN(Cc2ccc(SC)cc2)CC1	MITF primary 52 | MITF inh conf inactive | AS interf ctr inactive
